Results on 27 compounds are retold here after PubChem BioAssay AID686978 (National Center for Advancing Translational Sciences (NCATS), 2013).

Each structure is given as a SMILES string. “And” between values parts separate entries of the source, which are not always exact repeats. Equal values may be shown once. Out of some 420,000 compounds screened, about 64,000 (15%) were called active. Roughly 27% stayed inconclusive and do not appear here. Calls come from the whole dose curve; as a rule, active = well fitted inhibition curve with a large enough effect; inconclusive = small, poorly fitted or top-dose-only effect; inactive = flat fitted curve, though single readings scatter. Not all results are given here. A call without a number means that no potency is given here.
Potency is the fitted concentration of half-maximal effect.

The nature of this experiment: qHTS for Inhibitors of human tyrosyl-DNA phosphodiesterase 1 (TDP1): qHTS in cells in absence of CPT. Note: nearly all actives have a fitted effect of over 55% in size. To be noted: DT40 Tdp1-/- hTDP1 cells, no CPT, ATP luminescence, 48 h; activity change, negative = growth inhibition: at 46.2 µM (top of the series). The method in brief:
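Growth of hTDP1-complemented DT40 Tdp1-knockout cells is measured by ATP luminescence after at least 48 hr compound exposure at 37 °C, with DMSO substituting for the 20 nM CPT used in the parallel screen.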
On to `O=C(O)C1=NN(c2c(F)c(F)cc(F)c2F)C(=O)CC1`, for which the Potency entry is “inactive”.

Take `COc1cccc(/C=C2\C=C(c3ccc(C)cc3)OC2=O)c1OC(C)=O`: the Potency result is “inactive”.

As to `O=C(O)c1ccc(-n2cccc2)cc1O`, the Potency entry is “inactive”.

In the case of `Cn1c(=O)c2c(SCC(=O)N3CCOCC3)nc(C3CC3)nc2n(C)c1=O`, the Potency entry was “inactive”.

Take `O=C(CSc1ccc([N+](=O)[O-])cn1)Nc1ccc(N2CCOCC2)cc1`: the Potency entry was “inactive”.

Turning to `CC(=O)Nc1ccc(NC(=O)CSc2ncnc3c2cnn3Cc2ccccc2)cc1`, the Potency result is “inactive”.

`O=C1CC(Cc2ccccc2)C(=O)N1c1ccc(Cl)cn1` (configuration not stated): the Potency entry was “inactive”.

Take `Cc1ccc(-n2c3nc(=O)[nH]c(=O)c-3cc3c(Cl)cccc32)cc1`: the Potency was 0.731 µM (active).

As for `Cc1ccc(OCc2cc(C(=O)N(C)CCn3ccnc3C)no2)cc1C`, the Potency result was “inactive”.

For `O=C1N[C@H](Cc2c[nH]c3ccccc23)COC(=O)[C@H](Cc2ccc(F)cc2)C/C=C\C[C@H]1CC(=O)N(CCO)Cc1ccccc1`, the Potency was 16.4 µM (active).

Take `CNS(=O)(=O)c1ccc2c(c1)[nH]c(=S)n2C`: the Potency result was “inactive”.

Regarding `CC(=NNC(=O)c1ccncc1)c1ccc(Cl)c(Cl)c1`, the Potency result was “inactive”.

Take `CC(Nc1nc(N2CCCC2)nc2ccccc12)c1ccccc1` (configuration not stated): the Potency was 20.6 µM (active).

As to `COc1ccc(S(=O)(=O)N2CCOCC2)cc1NC(=O)CC1CC2CCC1C2` (configuration not stated), the Potency entry was “inactive”.

Turning to `COc1cc(/C=N/NC(=O)CCc2n[nH]c(=O)[nH]c2=O)ccc1O`, the Potency result was “inactive”.

Consider `O=C(CNC(=O)c1ccccc1Br)NNC(=O)c1cccs1`, for which the Potency entry is “inactive”.

Turning to `Cc1ccc(C(=O)NNC(=O)c2ccncc2)cc1S(=O)(=O)N1CCCCC1`, the Potency result is “inactive”.

For `O=C(Nc1nnc(S(=O)(=O)N2CCCCCC2)s1)c1cccc(Br)c1`, the Potency is 4.61 µM (active) and 20.6 µM (active).

In the case of `O=C(O)C1CCN(S(=O)(=O)N2CCOCC2)CC1`, the Potency result was “inactive”.

As to `COC(=O)C1=C(C)N(C)C(C)=C(C(=O)OC)C1c1cccc(Br)c1`, the Potency entry is “inactive”.

`Cc1nn(C(=O)c2c(F)cccc2F)c(C)c1S(=O)(=O)N1CCOCC1`: the Potency result was “inactive”.

Take `COc1cc(C(=O)N2C(=O)c3cccc(N)c3C2=O)cc(OC)c1OC`: the Potency result was “inactive”.

For the compound `CCOc1ccc(-c2cc3nc(C4CCN(C(=O)OC(C)(C)C)CC4)c(C(=O)Nc4ccc(C(=O)OC)cc4)cn3n2)cc1`, the Potency entry was “inactive”.

As to `Oc1ccccc1C=NC1CCCCC1N=Cc1ccccc1O` (configuration not stated), the Potency entry is “inactive”.

As for `Cc1ccc2c(c1)N(CCCC(=O)NCc1cccnc1)C(=O)CO2`, the Potency entry is “inactive”.

As to `COC(=O)C1=C(C)NC(=O)NC1/C=C/c1ccccc1` (configuration not stated), the Potency result was “inactive”.

On to `CC1C(O)CC2C(C(=O)O)=CO[C@@H](O[C@H]3OC(CO)C(O)C(O)C3O)C21` (some centres not stated), for which the Potency result is “inactive”.
